Drawing on PubChem BioAssay AID1285 (Columbia University Molecular Screening Center, 2008), this text covers inhibition for 63 compounds.

The campaign covered roughly 190,000 compounds. About 1,600 (0.84%) were called active. For the sample, actives were picked, then their nearest neighbours and some compounds at random. A number with no mark means an inactive call.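 The calls were made as follows: active = inhibition above a set limit, derived from the sample mean plus 3 SD (cut at about 45% in these data); inconclusive = one replicate passes the limit while the other fails; inactive = the rest.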

This test is described as follows: inhibitors of APP translation via 5'UTR reporter, primary screen, APP 5'UTR luciferase, SH-SY5Y cells (AID 1285). The conditions noted are these: SH-SY5Y APP 5'UTR-luciferase reporter, luminescence; at 2 µM; stronger effect = higher value. A general note: In a reporter assay the amount or activity of a reporter protein is the signal.
As usually defined, the inhibition is the change of the read-out against control, counted positive when it falls. On to `CSc1ccc(C(=O)C2CCCN(C(=O)c3ccc(C)nc3)C2)cc1` (stereo not drawn), for which the inhibition is -16.6%.
For `CC(C)CC(=O)NC(=S)Nc1ccc(F)cc1F` the value was -8.3%; for `COc1ccc(OC)c(Cc2nnc(CCC(=O)NC3CCCC3)o2)c1`, -10.4%; for `CSc1nc(C)cc(SC(C(C)=O)C(=O)Nc2ccccc2)n1` (stereo not drawn), -17.5%.
Regarding `C[C@@H]1C[C@@H]2O[C@H]2/C=C\C=C\C(=O)Cc2c(Cl)c(O)cc(O)c2C(=O)O1`, the inhibition was 95% (active).
Regarding `COC(=O)c1c(C)oc2ccc(N(C(=O)Oc3ccccc3)S(=O)(=O)c3ccccc3)cc12`, the inhibition was 0.2%.
With `NS(=O)(=O)c1ccc(NC(=O)COC(=O)c2ccc(Cl)nc2)cc1` the figure was -14.1%; with `CC1=NN(C(=O)CCc2ccccc2O)C(O)(C(F)(F)F)C1` (stereo not drawn), 8.6%; with `CCCOC(=O)c1[nH]c2c(c1C)C(=O)CC(c1cc(OC)c(OC)c(OC)c1)C2` (stereo not drawn), -2.1%.
For `COc1ccc(C(CCNCc2ccccc2F)c2ccc(F)cc2)cc1` (stereo not drawn) the value was 50.4% (active).
For `Cc1cc(N2CCOCC2)nc2ccc(NC(=S)N3CCN(Cc4ccccc4)CC3)cc12` the value was -3.7%.
Regarding `CC1CC(C)CN(C(=O)CSc2ccsc2[N+](=O)[O-])C1` (stereo not drawn), the inhibition is -3.7%.
In the case of `COc1ccc(Cc2n[nH]c(=S)n2NC(=O)Nc2ccc(C)cc2)cc1`, the inhibition is -47.2%.
As to `O=C1c2cccc3c([N+](=O)[O-])ccc(c23)C(=O)N1CC1CCCO1` (stereo not drawn), the inhibition is 53% (active).
With `CC(C)N1CCC(=NNc2ccc([N+](=O)[O-])cc2S(=O)(=O)N2CCOCC2)CC1` the figure was 16.2%.
For `Cc1cc(C(=O)N/N=C/c2cc([N+](=O)[O-])cc(C)c2O)n[nH]1` the value was 87.3% (active).
As for `Clc1cccc(CN2COc3c(cc(Cl)c4cccnc34)C2)c1`, the inhibition is 74.6% (active).
With `Cc1nc2ccc(C(=O)O)cc2[nH]1` the figure was 4.6%.
For `CCCCC(C(=O)OCC(=O)c1ccc(OC)cc1)N1C(=O)c2ccccc2C1=O` (stereo not drawn), the inhibition is 7.1%.
With `O=C(Nc1cccc([N+](=O)[O-])c1)c1ccc2c(c1)OCO2` the figure was -43.1%; with `O=C1CCCc2c1nc(-c1cccc(Cl)c1)n2O`, 94.3% (active).
For `COCCN(C(=S)Nc1ccccc1OC)C1CCN(C(C)C)CC1` the value was -3.7%.
For `Cc1ccc(Oc2ccc(N)cc2)cc1` the value was 3.7%.
Consider `CCCC(=O)Nc1nc2ccc(NC(=O)c3cccnc3)cc2s1`, for which the inhibition is 4.1%.
For `O=C(CC1SC(=Nc2ccccc2F)N(CCN2CCOCC2)C1=O)Nc1ccc(F)cc1F` (stereo not drawn) the value was -19.1%.
For `N=c1c2c(-c3ccccc3)c(-c3ccccc3)n(Cc3ccccc3)c2ncn1CCCO` the value was 77.3% (active); for `CCOC(=O)c1c(C)[nH]c(=S)c(C#N)c1-c1ccccc1`, 17.1%; for `COc1cccc(/C(C)=N/Nc2ncc(Cl)cc2Cl)c1`, -24.9%.
For `CCN(CC)c1ccc(NC(=O)c2ccc(Cl)nc2)cc1` the value was 66.1% (active).
Turning to `CCOC(=O)c1cnc(-n2nc(C)cc2C)nc1NNc1cc(C)nc(-c2ccccc2)n1`, the inhibition is 72.1% (active).
For `CCN(CC)C(=O)CS(=O)CC(=O)Nc1cc(OCCOC)c(Cl)cc1Cl` (stereo not drawn) the value was -14%; for `CCOc1ccc(CCNC(=O)C2=C(C)C(=O)OC23CCC(C)CC3)cc1OCC` (stereo not drawn), -9.6%; for `COCCn1c(C)cc(C2=NNC(=Nc3ccc(F)cc3)SC2)c1C`, -82.3%.
For `Cc1ccc(CCC(=O)Nc2ncc(Cc3cc(Cl)ccc3Cl)s2)o1` the value was 94.1% (active); for `COc1ccccc1CNC(=O)COc1ccc(C)nc1[N+](=O)[O-]`, -13.3%; for `CC(=O)Nc1cccc([N+](=O)[O-])c1`, -68.1%.
With `CN1CCN(C(=O)CCc2nc(-c3ccc(Cl)cc3)no2)CC1` the figure was 9.1%; with `O=C(/C=C/c1ccc(N2CCOCC2)cc1)c1ccccc1`, -140%; with `O=C1/C(=C\c2cccnc2)CN(Cc2ccccc2)C/C1=C\c1cccnc1`, 97.1% (active).
`Cc1ccsc1C(=O)N/N=C/c1ccc([N+](=O)[O-])cc1`: the inhibition was -37.2%.
For `Cc1ccc(-c2cc(=O)c3ccc(Cl)cc3[nH]2)cc1` the value was -13.4%; for `Oc1c(CN2CCN(c3ccc(F)cc3)CC2)cc(Cl)c2cccnc12`, 8.7%; for `CCOc1ccc(N2CC(C(=O)NCCN3C(=O)S/C(=C\c4cccnc4)C3=O)CC2=O)cc1` (stereo not drawn), -6%.
Consider `C/C(=N\NC(=O)c1ccc(CSc2nc(C)cc(C)n2)cc1)C1CCCCC1`, for which the inhibition was -23.6%.
For `Cn1c(CCC(=O)Nc2ccccc2F)nnc1SCC(=O)Nc1ccccc1Cl` the value was -2.1%; for `CCOc1ncccc1C(=O)OCC(=O)NC1CC1`, 17%; for `COc1ccc(NC(=O)CCNS(=O)(=O)c2ccc3c(c2)c(=O)n(C)c(=O)n3C)cc1OC`, 17.6%.
With `COc1ccc(NC(=O)COC(=O)CNC(=O)C2CCCCC2)cc1`, the inhibition is -10.5%.
With `Cc1ccc(C2CC(=O)NC(SCC(=O)OCc3ccccc3)=C2C#N)o1` (stereo not drawn) the figure was 18%.
For `COc1ccc(C(=O)NN(C)c2nc(-c3ccccc3)cc(C)c2S(C)(=O)=O)cc1` the value was -3.3%; for `Cc1ccccc1C1CC(c2cccs2)=NN1S(C)(=O)=O` (stereo not drawn), 17.8%; for `CCC(C)(C)NC(=O)C1c2ccccc2Oc2ccccc21`, -10.4%.
With `N=c1c2c(-c3ccccc3)c(-c3ccccc3)oc2ncn1Cc1ccco1`, the inhibition is -10.8%.
With `O=C(COc1ccc(NC(=O)c2ccccc2[N+](=O)[O-])cc1)c1ccc(F)cc1` the figure was -3.2%.
Turning to `Cc1cc(C)c2c3c(sc2n1)C(c1ccccc1)C(C#N)=C(N)O3` (stereo not drawn), the inhibition is 7.5%.
With `CC1(C)CC(=O)c2cnc3nc4ccccc4n3c2C1`, the inhibition was -8.9%.
For `Cc1cc(Oc2ccc(Cl)cc2)nc(SCC(=O)c2ccccc2)n1` the value was -11.5%; for `Cc1c(/C=N/N2C(=O)C3C4C=CC(C4)C3C2=O)c2ccccc2n1C` (stereo not drawn), 13.8%.
For the compound `O=C(c1snnc1-c1ccccc1)N1CCOCC1`, the inhibition was -16.4%.
For `CCCn1c(N)c(C(=O)CSc2nc3ccccc3c(=O)n2-c2ccc(OC)cc2)c(=O)[nH]c1=O` the value was -3.9%; for `Cc1cc(-c2n[nH]c(=S)n2/N=C/C(Br)=C/c2ccccc2)n[nH]1`, 83.5% (active).
With `Cc1cc(/C=N/NC(N)=O)c(C)n1C1CCCCC1` the figure was -4.6%; with `O=C(Nc1ccc(N2CCOCC2)cc1)c1ccc2c(c1)OCO2`, -48.7%.
